Only some compounds are listed: those with a hit (about 4.8% of all), similar ones and a draw of the others.
ssDAF12 agonist: S. stercoralis DAF-12 nuclear receptor activators, primary screen, cell-based, luminescence, HEK293, GRIP1 co-expression, lit1-tk-luc. 370,000 tested, 1% active. HEK293 ssDAF-12/GRIP1 lit1-tk-luc reporter; % of 3 µM dafachronic acid response. Nuclear hormone receptor DAF-12 (Strongyloides stercoralis). activation, % at 6.8 µM;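 active = activation above the mean over all tested compounds plus 3 SD, cut at about 0.9% in these data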
hgDAF-12 ag: H. glycines DAF-12 receptor agonists, primary screen, cell-based, luminescence, HEK293, GAL4 fusion, UAS-luciferase; Nuclear hormone receptor DAF-12 (Heterodera glycines), GAL4 fusion; HEK293 GAL4-hgDAF12 UAS-luciferase reporter, agonist luminescence; normalized to butyrate control; activation, % at 6.8 µM; 370,000 tested, 1.8% active;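 active = activation above a cutoff set at the mean of all screened compounds plus 3 SD, cut at about 10% in these data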
DAX1 inh-1: DAX1 (NR0B1) inhibitors on StAR promoter, primary screen, cell-based, luminescence, SF-1 (NR5A1), full-length DAX-1; HEK293T StAR-luciferase reporter, SF-1/DAX-1 repression relief; inhibition, % at 6.8 µM; 370,000 tested, 1.1% active;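 active = inhibition above the mean over all tested compounds plus 3 SD, cut at about 3.6% in these data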;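 also: higher inhibition means more luminescence from relief of DAX-1 repression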
DAX1 inh-2: DAX1 (NR0B1) inhibitors, primary screen, cell-based, HEK293, Gal4-DAX1, luciferase luminescence; Nuclear receptor subfamily 0 group B member 1 (Homo sapiens), P51843; HEK293 Gal4-DAX1 luciferase reporter; inhibition, % at 6.75 µM; 340,000 tested, 0.99% active; AID 504766, 2011;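 active = inhibition above the mean over all tested compounds plus 3 SD, cut at about 4.2% in these data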;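 also: inhibition shows as a rise in luminescence from relieved DAX1 repression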
Target sequence (P51843 207-470 limits assumed): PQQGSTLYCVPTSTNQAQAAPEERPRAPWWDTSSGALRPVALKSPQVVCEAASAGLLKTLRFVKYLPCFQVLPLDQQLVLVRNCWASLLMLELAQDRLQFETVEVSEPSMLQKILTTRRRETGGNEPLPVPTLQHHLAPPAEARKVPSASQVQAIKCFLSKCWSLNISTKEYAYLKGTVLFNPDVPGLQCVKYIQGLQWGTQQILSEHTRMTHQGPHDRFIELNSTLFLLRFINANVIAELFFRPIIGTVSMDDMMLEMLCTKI
hcDAF12 agonist: H. contortus DAF-12 nuclear receptor activators, primary screen, cell-based, luminescence, HEK293, lit1-tk-luc reporter; 370,000 tested, 1.4% active; AID 652067, 2013; HEK293 hcDAF-12 lit1-tk-luc reporter; 0% DMSO, 100% Δ7-dafachronic acid; activation, % at 6.8 µM;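 active = activation above the mean of all tested compounds plus 3 SD, cut at about 5.5% in these data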
SMARCA2 act: SMARCA2 (BRM) function activators, primary screen, cell-based, luminescence, high throughput; activation, % at 9.1 µM; 370,000 tested, 1% active; MG213 cells, MMTV-luciferase reporter, dexamethasone, overnight; in the data active = activation above about 7.8%
Each line names hits and unclear results; the compound was inactive in the other large screens.

Cc1cc(C(=O)CN2C(=O)NC3(CCCCC3)C2=O)c(C)n1Cc1ccc2c(c1)OCO2	none
CCOC(=O)/C(C#N)=C\c1cc(C)n(-c2ccccc2)c1C	DAX1 inh-2 5.3
COc1ccc(C=NNC(=O)c2cc(-c3ccc(C)c(C)c3)n[nH]2)cc1OCc1ccccc1	none (no result: DAX1 inh-2)
COc1ccc(CCNC(=O)C/C(C)=N/NC(=O)c2cnccn2)cc1	DAX1 inh-1 4.2
CCOC(=O)N1C(=O)C[C@](Sc2ccc(OC)cc2)(C(=O)N(C)C)[C@H]1c1ccc(OC)cc1	none (no result: DAX1 inh-2)

Compound activity from PubChem.
